Measured values from PubChem BioAssay (NCATS).
Records with an inconclusive call do not appear. Activity calls are given as the source filed them. Calls follow the shape of the dose curve; as a rule, active = well fitted curve in the direction sought with a large enough effect; inconclusive = small, poorly fitted or top-dose-only effect, or another doubt; inactive = no such curve, though single readings can be large; an effect the other way counts as inactive or inconclusive.

Columns and labels:
[1] = target: ATP-dependent 6-phosphofructokinase (Trypanosoma brucei brucei) (UniProt O15648); assay: qHTS Assay to Find Inhibitors of T. brucei phosphofructokinase: hit validation (AID 492961);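 also: luminescence reports ADP formed as PFK phosphorylates fructose-6-phosphate with ATP; % is scaled to controls: 0 for no effect and ±100 for the full control effect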
Chain of ATP-dependent 6-phosphofructokinase (Trypanosoma brucei brucei) (O15648 whole entry, looked up): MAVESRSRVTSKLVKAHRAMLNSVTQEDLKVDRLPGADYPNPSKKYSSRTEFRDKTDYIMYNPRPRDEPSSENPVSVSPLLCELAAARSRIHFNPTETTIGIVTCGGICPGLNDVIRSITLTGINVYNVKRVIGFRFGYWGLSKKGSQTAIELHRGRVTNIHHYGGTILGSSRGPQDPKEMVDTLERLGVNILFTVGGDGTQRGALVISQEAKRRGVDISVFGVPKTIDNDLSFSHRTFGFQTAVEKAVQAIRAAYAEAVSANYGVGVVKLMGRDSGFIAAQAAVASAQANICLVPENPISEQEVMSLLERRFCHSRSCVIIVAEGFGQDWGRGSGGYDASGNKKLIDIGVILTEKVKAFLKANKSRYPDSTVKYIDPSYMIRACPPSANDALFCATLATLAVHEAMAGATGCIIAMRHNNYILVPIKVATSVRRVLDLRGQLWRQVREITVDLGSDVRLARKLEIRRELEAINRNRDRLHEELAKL
In short: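 PFK 1.25 nM, F6P 0.5 mM, ATP 0.1 mM, MgCl2 5 mM, 0.1 M TEA pH 8.0, Tween20 0.01%, BSA 0.1%; 45 min RT. ADP-Glo two-step detection, luminescence. qHTS titration; curve fitting with curve-class categorization.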

[2] = qHTS profiling for inhibitors of Plasmodium falciparum proliferation (AID 504749);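 also: 0% = DMSO vehicle and full inhibition = artemisinin control; nearly all actives have a fitted effect of over 60% in size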; settings: P. falciparum in erythrocytes, SYBR Green DNA, 72 h, at 28.7 µM (top of the series)
In short: (§1)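 P. falciparum-infected erythrocytes (0.3% parasitemia, 2.5% hematocrit final) were exposed to compounds for 72 h at 37 C in 5% CO2, then lysed with SYBR Green buffer overnight at room temperature; parasite DNA fluorescence was normalized to artemisinin and DMSO controls.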

3D7 = assay: as above; settings: P. falciparum in erythrocytes, SYBR Green DNA, 72 h; series mostly up to 28.7 µM
In short: as §1

AA1029 = assay: as above; settings: P. falciparum in erythrocytes, SYBR Green DNA, 72 h; series mostly up to 28.7 µM
In short: as §1

AS120 = assay: as above; settings: P. falciparum in erythrocytes, SYBR Green DNA, 72 h; series mostly up to 28.7 µM
In short: as §1

ATS189 = assay: as above; settings: P. falciparum in erythrocytes, SYBR Green DNA, 72 h; series mostly up to 28.7 µM
In short: as §1

CP185 = assay: as above; settings: P. falciparum in erythrocytes, SYBR Green DNA, 72 h; series mostly up to 28.7 µM
In short: as §1

CP191 = assay: as above; settings: P. falciparum in erythrocytes, SYBR Green DNA, 72 h; series mostly up to 28.7 µM
In short: as §1

CP194 = assay: as above; settings: P. falciparum in erythrocytes, SYBR Green DNA, 72 h; series mostly up to 28.7 µM
In short: as §1

CP217 = assay: as above; settings: P. falciparum in erythrocytes, SYBR Green DNA, 72 h; series mostly up to 28.7 µM
In short: as §1

CP237 = assay: as above; settings: P. falciparum in erythrocytes, SYBR Green DNA, 72 h; series mostly up to 28.7 µM
In short: as §1

CP238 = assay: as above; settings: P. falciparum in erythrocytes, SYBR Green DNA, 72 h; series mostly up to 28.7 µM
In short: as §1

CP252 = assay: as above; settings: P. falciparum in erythrocytes, SYBR Green DNA, 72 h; series mostly up to 28.7 µM
In short: as §1

CP265 = assay: as above; settings: P. falciparum in erythrocytes, SYBR Green DNA, 72 h; series mostly up to 28.7 µM
In short: as §1

CP286 = assay: as above; settings: P. falciparum in erythrocytes, SYBR Green DNA, 72 h; series mostly up to 28.7 µM
In short: as §1

DFO2036 = assay: as above; settings: P. falciparum in erythrocytes, SYBR Green DNA, 72 h; series mostly up to 28.7 µM
In short: as §1

DIV30 = assay: as above; settings: P. falciparum in erythrocytes, SYBR Green DNA, 72 h; series mostly up to 28.7 µM
In short: as §1

Dd2 = assay: as above; settings: P. falciparum in erythrocytes, SYBR Green DNA, 72 h; series mostly up to 28.7 µM
In short: as §1

N140 = assay: as above; settings: P. falciparum in erythrocytes, SYBR Green DNA, 72 h; series mostly up to 28.7 µM
In short: as §1

P94_40 = assay: as above; settings: P. falciparum in erythrocytes, SYBR Green DNA, 72 h; series mostly up to 28.7 µM
In short: as §1

CC(CCC(=O)O)C1CCC2C3C(=O)C[C@@H]4CC(=O)CC[C@@]4(C)C3CC(=O)[C@]12C (stereo not given in full)
inactive: Potency [1] | activity, negative = inhibition ([2]; parasite line A) -3.83% | activity, negative = inhibition ([2]; parasite line B) 1.51% | Potency (3D7) | Potency (AA1029) | Potency (AS120) | Potency (ATS189) | Potency (CP185) | Potency (CP191) | Potency (CP194) | Potency (CP217) | Potency (CP237) | Potency (CP238) | Potency (CP252) | Potency (CP265) | Potency (CP286) | Potency (DFO2036) | Potency (DIV30) | Potency (Dd2) | Potency (N140) | Potency (P94_40)

CC(=O)N1CC(O)CC1C(=O)O (stereo not given)
inactive: Potency [1] | activity, negative = inhibition ([2]; parasite line A) -10.1% | activity, negative = inhibition ([2]; parasite line B) -6.82% | Potency (3D7) | Potency (AA1029) | Potency (AS120) | Potency (ATS189) | Potency (CP185) | Potency (CP191) | Potency (CP194) | Potency (CP217) | Potency (CP237) | Potency (CP238) | Potency (CP252) | Potency (CP265) | Potency (CP286) | Potency (DFO2036) | Potency (DIV30) | Potency (Dd2) | Potency (N140) | Potency (P94_40)

O=C(O)c1ccc(N[C@@H]2OC[C@@H](O)[C@@H](O)[C@@H]2O)cc1
inactive: Potency [1] | activity, negative = inhibition ([2]; parasite line A) 8.43% | activity, negative = inhibition ([2]; parasite line B) 9.05% | Potency (3D7) | Potency (AA1029) | Potency (AS120) | Potency (ATS189) | Potency (CP185) | Potency (CP191) | Potency (CP194) | Potency (CP217) | Potency (CP237) | Potency (CP238) | Potency (CP252) | Potency (CP265) | Potency (CP286) | Potency (DFO2036) | Potency (DIV30) | Potency (Dd2) | Potency (N140) | Potency (P94_40)

CN(C)CC/C=C1\c2ccccc2COc2ccc(CC(=O)O)cc21
inactive: Potency [1] | activity, negative = inhibition ([2]; parasite line A) 1.27% | activity, negative = inhibition ([2]; parasite line B) -5.49% | Potency (3D7) | Potency (AA1029) | Potency (AS120) | Potency (ATS189) | Potency (CP185) | Potency (CP191) | Potency (CP194) | Potency (CP217) | Potency (CP237) | Potency (CP238) | Potency (CP252) | Potency (CP265) | Potency (CP286) | Potency (DFO2036) | Potency (DIV30) | Potency (Dd2) | Potency (N140) | Potency (P94_40)

NC(=O)OC[C@@H]1[C@H](NC(=O)/C(=N/OCC(=O)O)c2csc(N)n2)C(=O)N1S(=O)(=O)O
inactive: Potency [1] | activity, negative = inhibition ([2]; parasite line A) -1.72% | activity, negative = inhibition ([2]; parasite line B) 1.04% | Potency (3D7) | Potency (AA1029) | Potency (AS120) | Potency (ATS189) | Potency (CP185) | Potency (CP191) | Potency (CP194) | Potency (CP217) | Potency (CP237) | Potency (CP238) | Potency (CP252) | Potency (CP265) | Potency (CP286) | Potency (DFO2036) | Potency (DIV30) | Potency (Dd2) | Potency (N140) | Potency (P94_40)
